Nrf2 inh: Nrf2 pathway inhibition | A549 ARE-Fluc reporter, luciferase luminescence, 18-24 h | Potency, µM (highest dose often 46 µM), for the others: top-dose activity change, negative = inhibition, most hits filed as inhibitors | 360,000 compounds, 2.1% hits; further: on the % scale 0 is the no-effect control and ±100 the full control effect; nearly all actives have a fitted effect of over 60% in size
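Cells were seeded and rested 2 h, then exposed to compounds for 18-24 h. CellTiter-Fluor was read first as a viability measure. BugLite was added 15 min before the final luminescent read of ARE-luciferase activity in A549 cells.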
A549 tox-1: kills or reduces viability of A549 cells in Nrf2 counter-screen; Potency, µM (top dose mostly 46 µM), for the others: top-dose activity change, negative = cytotoxicity, usual class: inhibitors; 390,000 compounds, 0.16% hits; A549 ARE-Fluc cells, CellTiter-Fluor viability, 18-24 h; further: on the % scale 0 is the no-effect control and ±100 the full control effect
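A549 ARE-Fluc cells in 5% FBS OPTI-MEM, 5000 cells/well, rested 2 h then exposed to compounds in concentration-response for 18-24 h at 37 °C. Viability by CellTiter-Fluor fluorescence (Ex 405/Em 525) after 30 min; luciferase luminescence (BugLite, 15 min, RT) read afterwards.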
IDH1 R132H inh: human IDH1 R132H inhibition; Potency, µM (titrated, usually from 76.6 µM), without a hit: at the highest dose activity change, negative = inhibition, hits mostly inhibitors; 390,000 compounds, 0.093% hits; IDH1-R132H enzyme, NADPH consumption, diaphorase/resazurin fluorescence; further: on the % scale 0 is the no-effect control and ±100 the full control effect; nearly all actives have a fitted effect of over 65% in size
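IDH1-R132H (0.5 ug/mL) preincubated 30 min with compound, then NADPH (0.016 mM) and alpha-KG (2 mM) added; 80 min at RT, pH 7.5. Remaining NADPH coupled via diaphorase/resazurin to fluorescence (540/590 nm); concentration-response curves normalized to no-enzyme control.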
TrxR1 inh: rat TrxR1 inhibition; O89049; recombinant rTrxR1, NADPH fluorescence consumption, selenite substrate; Potency, µM (series often up to 114 µM), for inactives: top-dose activity change, negative = inhibition, hits mostly inhibitors; 390,000 compounds, 1% hits; AID 588453; further: on the % scale 0 is the no-effect control and ±100 the full control effect; nearly all actives have a fitted effect of over 65% in size
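Rat TrxR1 (90 nM in the dispensed reagent) was pre-reduced with 400 uM NADPH for 5 min at room temperature, then incubated with compound for 15 min. After 400 uM selenite was added, NADPH fluorescence (Ex 340/Em 450 nm) was followed for 8 min.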
TrxR1 substrate: rat thioredoxin reductase 1 substrate activity; O89049; purified TrxR1 substrate turnover, NADPH consumption readout; 390,000 compounds, 0.01% hits; Potency, µM (series often up to 114 µM), for inactives: at the top dose activity change, negative = substrate turnover; further: on the % scale 0 is the no-effect control and ±100 the full control effect; nearly all actives have a fitted effect of over 50% in size
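Rat TrxR1, dispensed at 90 nM, was prereduced with 400 uM NADPH (final) for 5 min at ~22 deg C, then incubated with compound 15 min before 400 uM selenite. A first-read NADPH fluorescence drop versus no-compound background flagged substrates.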
Mito fusion act: inhibitors of mitochondrial division or activators of mitochondrial fusion | S. cerevisiae fusion-defective mutant growth rescue, CellTiterGlo 48 h | Potency, µM (titrated, usually from 46.1 µM), inactives show top-dose growth rescue (activation), hits mostly activators | 320,000 compounds, 0.23% hits | AID 485298; further: % of control where 0% means no effect; nearly all actives have a fitted effect of over 45% in size
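Temperature-sensitive fusion-defective S. cerevisiae (e.g. fzo1-1, mgm1-5) were grown with compound in YPEG medium (3% ethanol, 3% glycerol) for 48 hours at 37C. Growth rescue was measured as viability by CellTiterGlo luminescence after 10 minutes at ambient.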
FLuc counter 3: counter-screen for Nrf2 inhibitors: firefly luciferase enzyme inhibition | shares compounds with Nrf2 inh | purified firefly luciferase, luminescence inhibition | Potency, µM (titrated, usually from 57.5 µM), without a hit: top-dose activity change, negative = inhibition, hits mostly inhibitors | 1,400 compounds, 4% hits; further: on the % scale 0 is the no-effect control and ±100 the full control effect; nearly all actives have a fitted effect of over 65% in size
Target sequence (P08659 whole entry, looked up): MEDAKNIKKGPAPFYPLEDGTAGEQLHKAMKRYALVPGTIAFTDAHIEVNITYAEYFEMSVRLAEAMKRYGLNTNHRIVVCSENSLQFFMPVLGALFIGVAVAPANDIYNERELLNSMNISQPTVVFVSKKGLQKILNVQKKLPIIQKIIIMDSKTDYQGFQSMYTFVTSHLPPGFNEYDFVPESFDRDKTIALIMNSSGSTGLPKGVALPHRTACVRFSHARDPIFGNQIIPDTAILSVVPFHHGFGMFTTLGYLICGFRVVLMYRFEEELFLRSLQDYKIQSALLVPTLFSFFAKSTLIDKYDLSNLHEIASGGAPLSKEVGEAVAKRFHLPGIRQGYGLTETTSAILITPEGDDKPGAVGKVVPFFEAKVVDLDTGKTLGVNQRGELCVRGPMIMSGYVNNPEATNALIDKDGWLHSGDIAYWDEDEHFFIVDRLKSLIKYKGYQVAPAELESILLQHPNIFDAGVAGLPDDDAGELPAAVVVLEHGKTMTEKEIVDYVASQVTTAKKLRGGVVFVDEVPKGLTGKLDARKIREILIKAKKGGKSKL
A549 tox-2: toxic to A549 ARE-Fluc cells in Nrf2 counterscreen. A549 ARE-Fluc cells, cytotoxicity counterscreen. 1,400 compounds, 2% hits. shares compounds with Nrf2 inh. AID 720523. Potency, µM (top dose mostly 46.1 µM), inactives show top-dose activity change, negative = cytotoxicity, hits mostly inhibitors;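 further: cells exposed to compounds for 18 to 24 hours; on the % scale 0 is the no-effect control and ±100 the full control effect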
Nrf2 ARE inh: confirmation of Nrf2 inhibitors in A549 ARE reporter cells | shares compounds with Nrf2 inh | Potency, µM (titrated, usually from 46.1 µM), for the others: top-dose activity change, negative = inhibition, actives largely listed as inhibitors | 1,400 compounds, 74% hits | A549 ARE-firefly luciferase reporter, luminescence | AID 720524; further: on the % scale 0 is the no-effect control and ±100 the full control effect; nearly all actives have a fitted effect of over 65% in size
Numbers without * were called inactive; [ ] = remark or other dose. Only some compounds are listed: those with a hit (about 3.1% of all), similar ones and a draw of the others. The call rests on the fitted dose curve; in most records, active means well fitted curve in the direction sought with a large enough effect; inconclusive means small, poorly fitted or top-dose-only effect, or another doubt; inactive means no such curve, though single readings can be large; an effect the other way counts as inactive or inconclusive. Potency means the concentration at half of the fitted maximal effect.

`COc1ccccc1C(=O)Nc1ccc(OCc2cc(=O)n3ccsc3n2)cc1` gave Nrf2 inh inconclusive, A549 tox-1 -0.2%, IDH1 R132H inh -0.5%, TrxR1 inh 10.5% and TrxR1 substrate 31.9%.
COc1cccc(NC(=O)c2sc(-n3nc(C)c(Cc4ccccc4Cl)c3C)nc2C)c1 was read as Nrf2 inh 11.5%, A549 tox-1 0.3%, IDH1 R132H inh 9.3%, TrxR1 inh 25.0% and TrxR1 substrate 0.2%.
`CC(=O)N1CCN(c2ccc(Oc3ccc([N+](=O)[O-])c(C(F)(F)F)c3)cc2)CC1` gave Nrf2 inh 8.2µM*, A549 tox-1 inconclusive, IDH1 R132H inh 0.0%, TrxR1 inh -5.4%, TrxR1 substrate -10.8%, Mito fusion act 15.1%, FLuc counter 3 -1.0%, A549 tox-2 -9.4% and Nrf2 ARE inh 8.2µM*.
Cc1ccc(S(=O)(=O)N2CCN(c3nc(C(N)=O)nc4ccccc34)CC2)cc1 was read as Nrf2 inh 5.5%, A549 tox-1 2.0%, TrxR1 inh 9.0% and TrxR1 substrate 1.2%.
For O=C(/C=C/c1cccs1)NC(=S)Nc1ccc(S(=O)(=O)Nc2ccccc2C(F)(F)F)cc1 the results were Nrf2 inh 8.2µM*, A549 tox-1 -9.6%, IDH1 R132H inh -0.8%, TrxR1 inh inconclusive, TrxR1 substrate -8.5%, Mito fusion act -4.8%, FLuc counter 3 -28.5%, A549 tox-2 -8.9% and Nrf2 ARE inh -11.5%.
N=c1ccn(Cc2cccc(F)c2)cc1 was read as Nrf2 inh 2.06µM*, A549 tox-1 inconclusive, IDH1 R132H inh 0.4%, TrxR1 inh 9.1%[57.1 µM], TrxR1 substrate 1.8%[57.1 µM], Mito fusion act 8.4%, FLuc counter 3 5.0%, A549 tox-2 -10.4% and Nrf2 ARE inh 5.8µM*.
For Cc1cccc(N2CCN(S(=O)(=O)c3ccc4c(c3)NC(=O)CO4)CC2)c1C the results were Nrf2 inh -8.1%, A549 tox-1 -0.2%, IDH1 R132H inh 0.0%, TrxR1 inh -10.7%, TrxR1 substrate -13.1% and Mito fusion act 4.8%.
Screening Cc1cc2c(cc1C)C(=O)NC(C)(C)C2 returned Nrf2 inh 7.31µM*, A549 tox-1 -0.3%, IDH1 R132H inh 8.7%, TrxR1 inh 12.5%, TrxR1 substrate 9.2%, Mito fusion act -0.2%, FLuc counter 3 -1.5%, A549 tox-2 -0.2% and Nrf2 ARE inh 17.6%.
`CCc1ccccc1NC(=O)c1ccc2c(c1)N(Cc1cccc(Cl)c1)C(=O)c1ccccc1S2(=O)=O` gave Nrf2 inh 3.2%, A549 tox-1 2.7%, IDH1 R132H inh -2.9%, TrxR1 inh 11.7% and TrxR1 substrate -1.6%.
For C/C(=N\NC(=O)COc1ccccc1-c1ccccc1)c1ccccn1 the results were Nrf2 inh 4.61µM*, A549 tox-1 inconclusive, IDH1 R132H inh -1.6%, TrxR1 inh 21.3%[57.1 µM], TrxR1 substrate 6.7%[57.1 µM], Mito fusion act inconclusive, FLuc counter 3 0.1%, A549 tox-2 -7.1% and Nrf2 ARE inh 1.3µM*.
Screening O=C1CCSC2(C(=O)N(Cc3ccccc3)c3ccccc32)N1c1ccccc1 (stereo unspecified) returned Nrf2 inh -1.5%, A549 tox-1 -8.7%, IDH1 R132H inh inconclusive, TrxR1 inh -1.0% and TrxR1 substrate -10.1%.
Screening Cc1ccc(-c2csc3nc(-c4ccncc4)[nH]c(=O)c23)cc1 returned Nrf2 inh inconclusive, A549 tox-1 -6.7%, IDH1 R132H inh 0.0%, TrxR1 inh 0.4%, TrxR1 substrate 12.5%, Mito fusion act -3.0%, FLuc counter 3 -27.7%, A549 tox-2 -12.3% and Nrf2 ARE inh 1.84µM*.
Screening Cc1csc2ncnc(NC3CCN(Cc4ccccc4)CC3)c12 returned Nrf2 inh 9.2µM*, A549 tox-1 -2.2%, IDH1 R132H inh 2.1%, TrxR1 inh 15.5%, TrxR1 substrate 2.7%, Mito fusion act -0.6%, FLuc counter 3 -1.8%, A549 tox-2 -8.6% and Nrf2 ARE inh 4.11µM*.
`CC(=O)N1c2ccc(S(=O)(=O)N3CCC(C(=O)Nc4cccc(C(F)(F)F)c4)CC3)cc2CC1C` (stereo unspecified) gave Nrf2 inh 4.61µM*, A549 tox-1 -15.7%, IDH1 R132H inh -12.2%, TrxR1 inh 5.2%, TrxR1 substrate -13.4%, Mito fusion act 10.9%, FLuc counter 3 2.0%, A549 tox-2 -11.2% and Nrf2 ARE inh 11.6µM*.
`CN(C)c1ccc(/C=C/c2ccnc3ccc(O)cc23)cc1` gave TrxR1 inh 3.4% and TrxR1 substrate -7.8%.
Cc1ccccc1-n1ncc2c(SCC(=O)NC3CCCC3)ncnc21 was read as Nrf2 inh 8.2µM*, A549 tox-1 -19.7%, IDH1 R132H inh 2.9%, TrxR1 inh 26.4%[57.1 µM], TrxR1 substrate 11.7%[57.1 µM], Mito fusion act 8.4%, FLuc counter 3 0.3%, A549 tox-2 -3.7% and Nrf2 ARE inh 14.6µM*.
Screening CCN(c1ccccc1)S(=O)(=O)c1cc(C(=O)Nc2ccc(Br)cc2)ccc1F returned Nrf2 inh 5.8µM*, A549 tox-1 inconclusive, IDH1 R132H inh -0.4%, TrxR1 inh -15.7%, TrxR1 substrate -9.0%, Mito fusion act 1.8%, FLuc counter 3 -12.1%, A549 tox-2 -29.3% and Nrf2 ARE inh 11.6µM*.
Screening COc1ccccc1Nc1nc(NCC(C)C)nc(N)c1[N+](=O)[O-] returned Nrf2 inh inconclusive, A549 tox-1 inconclusive, IDH1 R132H inh -14.2%, TrxR1 inh 37.3%[57.1 µM], TrxR1 substrate -12.1%[57.1 µM] and Mito fusion act inconclusive.
For O=C(c1ccco1)N1CCN(c2ncnc3c2[nH]c2ccccc23)CC1 the results were Mito fusion act 5.6%.
